Laboratory results taken from PubChem BioAssay (Tox21).
Where “and” joins values, the source holds several entries; their conditions need not be identical. Equal values may be shown once. Results filed as inconclusive are left out. A number with no mark means an inactive call. Calls of active or inactive are those of the source. The call rests on the fitted dose curve; in most records, active means well fitted cell-killing curve with a large enough effect in the repeat runs; inconclusive means weak or mixed curves, or effect the other way; inactive means no such curve, though single readings can be large or run the other way.

Experiment: Caspase-3/7 induction in CHO-K1 cells by small molecules, qHTS cell viability counter screen (AID 1346979); further: nearly all actives have a fitted effect of over 35% in size
Details: CellTiter-Fluor fluorescence, 17 h; series mostly up to 92.4 µM
Text: National Center for Advancing Translational Sciences [NCATS]
NIH Chemical Genomics Center [NCGC]
U.S. Environmental Protection Agency [EPA]
National Institutes of Environmental Health Sciences [NIEHS]
National Toxicology Program [NTP]
U.S. Food and Drug Administration [FDA]
Apoptosis is a process of programmed cell death and plays a central role in the development of multicellular organisms. It is a highly regulated process and induces cell death by activating caspases, which are the members of cysteine aspartic acid-specific protease (caspase) family. Caspases involved in apoptosis are classified by their mechanism of action as initiator caspases (caspase-2, -8, -9 and -10) and executioner caspases (caspase-3, -6, and -7). Inhibition of apoptosis results in number of cancers, autoimmune diseases, inflammatory diseases and viral infection. To identify small molecule compounds that induce apoptosis, a homogeneous, luminescent Caspase-Glo 3/7 assay was used. Wild type CHO-K1 cells were used to screen Tox21 libraries for identifying caspase-3/7 activity inducers. Also cytotoxicity of the compounds was tested in parallel by measuring the cell viability using CellTiter-Fluor assay system in the same wells.
Tox21 Assay Protocol Summary:
CHO-K1 cells were dispensed at 1,500 per well in 5uL of culture medium into white solid bottom 1536-well plates (Corning Life Sciences, Corning, NY) using a Multidrop Combi (Thermo Scientific, Waltham, MA) dispenser. The assay plates were incubated at 37 C and 5% CO2 for 5hr, and then 23nL of compounds dissolved in DMSO and positive control were transferred using a Pintool station (Wako, San Diego, CA). The assay plates were incubated at 37C and 5% CO2 for 17hr. For cytotoxicity read, after 16hr incubation at 37C, 1uL CellTiter-Fluor reagent (Promega Corporation, Madison, WI) was added to each well of the assay plates using Flying Reagent Dispenser (FRD, Aurora Discovery, San Diego, CA). After 1hr incubation at 37C and 5% CO2, the fluorescence signal was quantified using a ViewLux plate reader (PerkinElmer, Shelton, CT).
On the % scale 0 is the no-effect control and ±100 the full control effect; potency means the concentration at half of the fitted maximal effect.

SMILES	Potency	activity change, negative = cytotoxicity
CC(C)(C)c1ccc(C(=O)O)cc1	inactive	
C[C@H]1[C@H]2CC[C@H]3[C@@H]4CC=C5C[C@@H](N(C)C)CC[C@]5(C)[C@H]4CC[C@]23CN1C	inactive	
CCC(C)(C)C1CCCCC1OC(C)=O (stereo not given)	inactive	
CC(NN)c1ccccc1 (stereo not given)		6.27% [at 19 µM]
CCCCCCCCn1sc(Cl)c(Cl)c1=O	2.73 µM (active)	
CCCCCCCC[P+](CCCCCCCC)(CCCCCCCC)CCCCCCCC	5.42 µM (active)	
Cc1[nH]cnc1C[C@H]1CCc2c(C)c3ccccc3n2C1=O	47.4 µM (active)	
CCc1cc(Cc2cc(CC)cc(C(C)(C)C)c2O)c(O)c(C(C)(C)C)c1	38.6 µM (active)	
Cc1cc(CCN2CCN(c3nsc4ccccc34)CC2)cc2c1NC(=O)CC2(C)C	24.3 µM (active)	
CCCCCCCCOC(=O)c1ccc(O)cc1	24.3 µM (active)	
N#CSc1ccc(N)c([N+](=O)[O-])c1	38.8 µM (active)	
CC(C)(C)NC(=O)[C@@H]1C[C@@H]2CCCC[C@@H]2CN1C[C@@H](O)[C@H](Cc1ccccc1)NC(=O)[C@H](CC(N)=O)NC(=O)c1ccc2ccccc2n1	19.6 µM (active)	
CC1=NC(C)OC1C (stereo not given)	inactive	
O=C(N/N=C/c1ccccc1O)c1ccncc1	7.5 µM (active)	
OCCN1CCN(CC/C=C2/c3ccccc3Sc3ccc(C(F)(F)F)cc32)CC1	29.8 µM (active)	
CN(C)CCCOC1(Cc2ccccc2)CCCCCC1	inactive	
Cc1cc(O)c(C(C)(C)C)cc1C(C)(C)C	61.1 µM (active)	
NC(=NCCCCCCN=C(N)/N=C(\N)Nc1ccc(Cl)cc1)/N=C(\N)Nc1ccc(Cl)cc1	24.2 µM (active) [middle of 5 runs]	
Cc1ccc(O)c2ncccc12	5.31 µM (active)	
CCCCCCCC(=O)[O-].CCCCCCCC(=O)[O-].[Zn+2]	inactive	

SMILES	Potency	activity change, negative = cytotoxicity
CCCCCCCCCCCCCCCS(=O)(=O)Oc1ccccc1	inactive	
CC(C)(C)C1CCC(CC2=C(O)c3ccccc3C(=O)C2=O)CC1 (stereo not given)	9.44 µM (active)	
C=CC(=O)OCC(CO)(COC(=O)C=C)COC(=O)C=C	2.74 µM (active) and 6.11 µM (active)	
CO[Si](CCCNc1ccccc1)(OC)OC	inactive	
O=C(Nc1cccc(Cl)c1)OCC#CCCl	30.6 µM (active)	
CC[C@H](c1ccc(O)cc1)[C@@H](CC)c1ccc(O)cc1	68.6 µM (active)	
CC(C)(C)CC(C)(C)c1ccc(O)c(Cc2ccc(Cl)cc2Cl)c1	18.8 µM (active)	
CCN(C(=O)c1cc(C)cc(OC[C@H](C)Nc2ccncc2)c1)C(C)C	inactive	
Oc1c(Cl)cc(Cl)c2cccnc12	11.9 µM (active)	
Nc1nc2ccccc2n1Cc1ccc(F)cc1	23.7 µM (active)	
On1ccccc1=S	0.428 µM (active)	
CNC(=O)c1ccccc1	inactive	
COC(=O)C1=C(C)NC(C)=C(C(=O)OCC(C)C)C1c1ccccc1[N+](=O)[O-] (stereo not given)	61.1 µM (active) and 29.8 µM (active)	
CCCCCCCCCCCCc1ccc(O)cc1	43.3 µM (active)	
Cc1cc(O)c(Cl)c(C)c1Cl	inactive	
Clc1ccccc1C(c1ccccc1)(c1ccccc1)n1ccnc1	8.63 µM (active) and 7.5 µM (active)	
CC(C)OC(=O)c1cc2c(OCC(O)CNC(C)(C)C)cccc2[nH]1 (stereo not given)	inactive	
N=C1N=C(N)c2ccccc21	61.1 µM (active)	
Cc1cc(N)c(S(=O)(=O)O)cc1Cl	inactive	
CN(C/C=C/C#CC(C)(C)C)Cc1cccc2ccccc12	inactive	
